The text below walks through data of PubChem BioAssay (Tox21).

Inconclusive results are not listed. Some structures have more than one record in an assay (separate samples or runs), and their calls can disagree. The source made the active and inactive calls. Unless noted, calls come from the whole dose curve; as a rule, active = well fitted curve in the direction sought with a large enough effect in the repeat runs; inconclusive = weak or mixed curves; inactive = no such curve, though single readings can be large; an effect the other way counts as inactive or inconclusive.

Test [1] is described as follows: qHTS assay to identify small molecule agonists of the estrogen receptor alpha (ER-alpha) signaling pathway in the presence of an antagonist - cell viability counter screen (AID 1259386).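 Note: series mostly up to about 92 µM; cells exposed to compounds for 22 h at 37 °C before the viability read; % is set by controls: 0 for no effect and ±100 for the full control effect; nearly all actives have a fitted effect of over 30% in size.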 An outline of the steps: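 Viability counter screen using VM7Luc4E2 (full-length ER-alpha, four ERE-luciferase). The cells were treated with compounds alongside ICI-182,780 10.0nM for 22hr, and live-cell protease fluorescence was quantified with CellTiter-Fluor.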
On the technique in general: Quantitative high-throughput screening tests each substance at several concentrations.

For test [2], the target named is Progesterone receptor (Homo sapiens) (UniProt P06401). The test is described as follows: qHTS assay to identify small molecule antagonists of the progesterone receptor (PR) signaling pathway (AID 1346795; active = well fitted inhibition curve with a large enough effect in the signal ratio in the repeat runs, not every such curve was filed as active; the % refers to the signal ratio; note: % is set by controls: 0 for no effect and ±100 for the full control effect). In a few lines: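 PR-UAS-bla HEK293T cells carrying a UAS-driven beta-lactamase reporter were plated in medium with 2% charcoal-stripped FBS and rested 6 hr at 37C. Compounds were added with 1 nM R5020 (final) for 16 hr, then FRET substrate loaded 2 hr at room temperature.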
Sequence of Progesterone receptor (Homo sapiens) (P06401 whole entry, looked up): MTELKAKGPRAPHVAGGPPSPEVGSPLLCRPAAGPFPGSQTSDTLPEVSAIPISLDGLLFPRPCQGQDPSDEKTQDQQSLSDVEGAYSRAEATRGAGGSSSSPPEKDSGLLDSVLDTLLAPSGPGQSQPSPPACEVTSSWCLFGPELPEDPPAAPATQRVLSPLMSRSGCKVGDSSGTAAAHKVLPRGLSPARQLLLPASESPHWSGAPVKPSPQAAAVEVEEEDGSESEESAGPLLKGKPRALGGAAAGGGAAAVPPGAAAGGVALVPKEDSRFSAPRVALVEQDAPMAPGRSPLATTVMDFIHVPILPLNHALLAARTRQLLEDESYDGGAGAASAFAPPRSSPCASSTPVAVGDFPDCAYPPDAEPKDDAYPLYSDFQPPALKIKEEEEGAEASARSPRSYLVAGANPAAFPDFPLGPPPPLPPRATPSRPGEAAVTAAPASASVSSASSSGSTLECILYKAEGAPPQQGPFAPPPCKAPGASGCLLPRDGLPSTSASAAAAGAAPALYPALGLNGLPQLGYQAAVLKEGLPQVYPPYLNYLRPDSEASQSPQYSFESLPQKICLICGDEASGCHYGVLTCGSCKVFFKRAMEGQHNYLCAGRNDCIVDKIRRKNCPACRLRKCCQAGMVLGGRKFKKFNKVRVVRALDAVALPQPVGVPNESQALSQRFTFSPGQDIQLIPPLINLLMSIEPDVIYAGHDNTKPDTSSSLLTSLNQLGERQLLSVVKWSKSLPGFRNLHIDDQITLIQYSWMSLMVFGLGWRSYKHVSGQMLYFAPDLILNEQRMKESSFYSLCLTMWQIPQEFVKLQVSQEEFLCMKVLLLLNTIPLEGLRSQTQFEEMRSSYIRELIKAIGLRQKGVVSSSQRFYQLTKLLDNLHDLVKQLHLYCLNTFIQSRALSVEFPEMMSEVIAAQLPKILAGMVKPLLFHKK

Test [3] in a line: qHTS assay to identify small molecule antagonists of the progesterone receptor (PR) signaling pathway - cell viability counter screen (AID 1346798). Note: series mostly up to about 92 µM; % is set by controls: 0 for no effect and ±100 for the full control effect; nearly all actives have a fitted effect of over 50% in size. In a few lines:
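PR-UAS-bla HEK293T cells in medium with 2% charcoal-stripped FBS were treated with compounds plus R5020 for 16 hr at 37C. Cell viability was then read by CellTiter-Glo luminescence after 30 min at room temperature in the same wells.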

A short description of test [4]: qHTS assay to identify small molecule agonists of the progesterone receptor (PR) signaling pathway - cell viability counter screen (AID 1346799; calls by dose curve; note: % is set by controls: 0 for no effect and ±100 for the full control effect; nearly all actives have a fitted effect of over 45% in size). An outline of the steps: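 PR-UAS-bla HEK293T cells, 3,000 per well in medium with 2% charcoal-stripped FBS, were preincubated 6 hr at 37C, then exposed to compounds for 16 hr; viability was read as CellTiter-Glo luminescence after 30 min at room temperature.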

Test [5] is described as follows: qHTS assay to identify small molecule antagonists of the TGF-beta/Smad signaling pathway - cell viability counter screen (AID 1346824). Note: % is set by controls: 0 for no effect and ±100 for the full control effect; nearly all actives have a fitted effect of over 50% in size. An outline of the steps: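 SBE-bla HEK 293T cells were plated overnight at 37 C, then given compounds in DMSO plus TGF-beta1 (added as 0.25 ng/mL solution) for 5 hr. After the bla read, CellTiter-Glo was added to the same wells and luminescence read after 30 min at room temperature.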

The nature of test [6]: qHTS assay to identify small molecule agonists of the TGF-beta/Smad signaling pathway (AID 1346859; active = well fitted activation curve with a large enough effect in the signal ratio in the repeat runs, not every such curve was filed as active; the % refers to the signal ratio; note: series mostly up to about 77 µM; % is set by controls: 0 for no effect and ±100 for the full control effect). In a few lines: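 HEK 293T cells stably carrying a beta-lactamase reporter driven by the Smad binding element were seeded overnight, exposed to DMSO-dissolved compounds for 5 hr at 37 C, 5% CO2, then loaded with FRET substrate for 2 hr at room temperature.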
Test [7] has as its target Thyrotropin-releasing hormone receptor (Homo sapiens) (UniProt P34981). The test is described as follows: qHTS assay to identify small molecule antagonists of the thyrotropin-releasing hormone receptor (TRHR) signaling pathway (AID 1346877; active = well fitted inhibition curve with a large enough effect in the repeat runs, not every such curve was filed as active; note: series mostly up to about 51 µM; % is set by controls: 0 for no effect and ±100 for the full control effect). In a few lines:
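Following an 18 h incubation at 37 °C and a 2 h calcium dye load, TRHR-HEK293 cells were exposed to compound (5 min, room temperature) and challenged with TRH, 1 nM final.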

The target is the same in test [8]. The test is described as follows: qHTS assay to identify small molecule agonists of the thyrotropin-releasing hormone receptor (TRHR) signaling pathway (AID 1346891; calls by dose curve; note: series mostly up to about 58 µM; % is set by controls: 0 for no effect and ±100 for the full control effect). In a few lines: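 TRHR-expressing HEK293 cells were plated 18 h at 37 °C/5% CO2, loaded with calcium dye 2 h at 37 °C, then given compound in DMSO; fluorescence was read kinetically for 3 min at 1 s intervals.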

Test [9] can be described thus: Human pregnane X receptor (PXR) small molecule agonists, qHTS cell viability counter screen (AID 1346977). Note: nearly all actives have a fitted effect of over 50% in size. Note: potency is the fitted concentration of half-maximal effect. In a few lines:
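PXR-Luc HepG2 cells in medium with 5% charcoal-stripped FBS were pre-incubated 5hr, then exposed to compounds for 24hr at 37C. Viability was read in the same wells by CellTiter-Fluor fluorescence, reagent added after 23hr with a 1hr incubation.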

The nature of test [10]: Caspase-3/7 induction in HepG2 cells by small molecules, qHTS assay (AID 1346978). Note: % is set by controls: 0 for no effect and ±100 for the full control effect; nearly all actives have a fitted effect of over 15% in size. In a few lines:
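Wild-type HepG2 cells (2,000/well) were settled 5 h at 37 C, 5% CO2, then exposed to compounds in DMSO for 17 h. Caspase-3/7 activity was read by luminescence 30 min after adding Caspase-Glo 3/7 reagent at room temperature.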

The nature of test [11]: Caspase-3/7 induction in CHO-K1 cells by small molecules, qHTS cell viability counter screen (AID 1346979). Note: nearly all actives have a fitted effect of over 35% in size. Note: potency is the fitted concentration of half-maximal effect. In a few lines:
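Wild-type CHO-K1 cells were seeded at 1,500 per well, rested 5hr at 37 C, then exposed to compounds in DMSO. After 16hr, CellTiter-Fluor reagent was added and fluorescence read 1hr later as the viability measure.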

Test [12] in a line: Caspase-3/7 induction in CHO-K1 cells by small molecules, qHTS assay (AID 1346980). Note: % is set by controls: 0 for no effect and ±100 for the full control effect; nearly all actives have a fitted effect of over 15% in size. An outline of the steps:
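Wild-type cells were seeded at 1,500 per well and settled 5 hr at 37 C, 5% CO2, then exposed to DMSO-dissolved compounds for 17 hr. Caspase-Glo 3/7 reagent was added, and luminescence was read after 30min at room temperature.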

Test [13] in a line: Caspase-3/7 induction in HepG2 cells by small molecules, qHTS cell viability counter screen (AID 1346981). Note: series mostly up to about 92 µM; % is set by controls: 0 for no effect and ±100 for the full control effect; nearly all actives have a fitted effect of over 30% in size. In a few lines:
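Viability determined by CellTiter-Fluor fluorescence in HepG2 wells also used for the luminescent Caspase-Glo 3/7 read. Compounds were present for 16 hr at 37 C, 5% CO2 before reagent addition.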

For test [14], the target named is Progesterone receptor (Homo sapiens) (UniProt P06401). The test is described as follows: qHTS assay to identify small molecule agonists of the progesterone receptor (PR) signaling pathway (AID 1346784; calls by dose curve; note: % is set by controls: 0 for no effect and ±100 for the full control effect; nearly all actives have a fitted effect of over 30% in size). In a few lines: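 PR-UAS-bla HEK 293T cells carrying a UAS-driven beta-lactamase reporter were seeded in medium with 2% charcoal-stripped FBS, preincubated 6 hr at 37C, then exposed to compounds in DMSO for 16 hr; agonism was read by LiveBLAzer B/G FRET fluorescence.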

Test [15] deals with Nuclear receptor subfamily 1 group I member 2 (Homo sapiens) (UniProt O75469). The experiment in a line: Human pregnane X receptor (PXR) small molecule agonists, qHTS assay (AID 1346982). Note: potency is the fitted concentration of half-maximal effect; nearly all actives have a fitted effect of over 35% in size. An outline of the steps: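 Compound-induced hPXR transactivation of a CYP3A4 luciferase reporter was scored in HepG2 PXR-Luc cells over 24 hr at 37 C, 5% CO2, by luminescence.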
Sequence of Nuclear receptor subfamily 1 group I member 2 (Homo sapiens) (O75469 whole entry, looked up): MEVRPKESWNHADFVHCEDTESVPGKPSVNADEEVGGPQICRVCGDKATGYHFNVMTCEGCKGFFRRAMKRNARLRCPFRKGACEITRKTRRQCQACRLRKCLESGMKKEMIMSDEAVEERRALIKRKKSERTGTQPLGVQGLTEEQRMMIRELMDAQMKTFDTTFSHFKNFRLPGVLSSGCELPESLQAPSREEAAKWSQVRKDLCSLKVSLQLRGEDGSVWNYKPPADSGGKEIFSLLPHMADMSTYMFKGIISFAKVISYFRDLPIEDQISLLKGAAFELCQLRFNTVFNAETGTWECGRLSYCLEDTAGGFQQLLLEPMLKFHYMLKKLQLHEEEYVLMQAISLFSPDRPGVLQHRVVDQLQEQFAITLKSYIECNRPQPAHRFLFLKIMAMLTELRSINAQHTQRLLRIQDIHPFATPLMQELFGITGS
Test [16] deals with Thyrotropin receptor (Homo sapiens) (UniProt P16473). The experiment in a line: qHTS assay to identify small molecule antagonists of the thyroid stimulating hormone receptor (TSHR) signaling pathway (AID 1259385; calls by dose curve; note: % is set by controls: 0 for no effect and ±100 for the full control effect; nearly all actives have a fitted effect of over 20% in size). An outline of the steps:
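TSHR-HEK293 cells were plated and held 18 h at 37C/5% CO2, then given compound plus Ro20-1724 and stimulated with TSH at 1.5 ng/mL final. After 30 min at room temperature, cAMP was detected with cAMP-d2/anti-cAMP-cryptate (1 h) by fluorescence.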

Test [17] in a line: qHTS assay to identify small molecule agonists of the TGF-beta/Smad signaling pathway - cell viability counter screen (AID 1346829). Note: top concentration of the series differs between compounds; % is set by controls: 0 for no effect and ±100 for the full control effect; nearly all actives have a fitted effect of over 45% in size. In a few lines:
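Here the cytotoxicity of library compounds is measured in SBE-bla HEK 293T cells treated for 5 hr, using CellTiter-Glo added to wells already read for the beta-lactamase reporter.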

Test [18] has as its target Nuclear receptor subfamily 1 group I member 2 (Rattus norvegicus) (UniProt Q9R1A7). The test is described as follows: Rat pregnane X receptor (rPXR) activation by small molecules, qHTS assay (AID 1346983). Note: % is set by controls: 0 for no effect and ±100 for the full control effect; nearly all actives have a fitted effect of over 20% in size. Particulars: rPXR luciferase reporter cells, One-Glo luminescence, 24 h; stronger effect = higher value. An outline of the steps:
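Cell-based rPXR luciferase reporter assay, 2,000 cells per well, rested 5hr at 37 C before compound addition in DMSO, then 24 hr at 37 C. One-Glo reagent was added and luminescence read after 30 min at room temperature.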

Test [19] has as its target Nuclear receptor subfamily 1 group I member 2 (Homo sapiens) (UniProt O75469). The test is described as follows: CYP3A4 induction through human pregnane X receptor (PXR) by small molecules, qHTS assay (AID 1346984). Note: % is set by controls: 0 for no effect and ±100 for the full control effect; nearly all actives have a fitted effect of over 40% in size. In a few lines:
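Readings come from a luciferase reporter: DPX-2 cells, which are HepG2 cotransfected with PXR and a CYP3A4-promoter construct, were exposed to test compounds for 24 h at 37C before One-Glo detection.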

Test [20] shares this target. The test is described as follows: Human pregnane X receptor (PXR) activation by small molecules, qHTS assay (AID 1346985). Note: % is set by controls: 0 for no effect and ±100 for the full control effect; nearly all actives have a fitted effect of over 40% in size. An outline of the steps: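 DPX-2 cells (HepG2 co-transfected with a PXR response element and a CYP3A4-promoter luciferase construct) were seeded at 2,000 per well, rested 5 hr at 37C, then exposed to DMSO-dissolved compounds for 24 hr. Activation was read as luciferase luminescence.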

Sequence of Thyrotropin-releasing hormone receptor (Homo sapiens) (P34981 whole entry, looked up): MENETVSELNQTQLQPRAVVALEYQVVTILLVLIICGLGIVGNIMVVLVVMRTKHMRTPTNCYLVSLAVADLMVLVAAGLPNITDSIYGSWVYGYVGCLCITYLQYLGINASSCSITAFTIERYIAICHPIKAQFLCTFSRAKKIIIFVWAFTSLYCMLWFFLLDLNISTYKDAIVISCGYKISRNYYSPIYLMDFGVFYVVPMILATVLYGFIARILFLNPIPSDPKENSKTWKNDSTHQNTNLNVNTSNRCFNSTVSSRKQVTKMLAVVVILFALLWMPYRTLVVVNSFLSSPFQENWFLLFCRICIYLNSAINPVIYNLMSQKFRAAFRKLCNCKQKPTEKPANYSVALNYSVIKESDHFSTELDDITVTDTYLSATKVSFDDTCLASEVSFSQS
Sequence of Thyrotropin receptor (Homo sapiens) (P16473 whole entry, looked up): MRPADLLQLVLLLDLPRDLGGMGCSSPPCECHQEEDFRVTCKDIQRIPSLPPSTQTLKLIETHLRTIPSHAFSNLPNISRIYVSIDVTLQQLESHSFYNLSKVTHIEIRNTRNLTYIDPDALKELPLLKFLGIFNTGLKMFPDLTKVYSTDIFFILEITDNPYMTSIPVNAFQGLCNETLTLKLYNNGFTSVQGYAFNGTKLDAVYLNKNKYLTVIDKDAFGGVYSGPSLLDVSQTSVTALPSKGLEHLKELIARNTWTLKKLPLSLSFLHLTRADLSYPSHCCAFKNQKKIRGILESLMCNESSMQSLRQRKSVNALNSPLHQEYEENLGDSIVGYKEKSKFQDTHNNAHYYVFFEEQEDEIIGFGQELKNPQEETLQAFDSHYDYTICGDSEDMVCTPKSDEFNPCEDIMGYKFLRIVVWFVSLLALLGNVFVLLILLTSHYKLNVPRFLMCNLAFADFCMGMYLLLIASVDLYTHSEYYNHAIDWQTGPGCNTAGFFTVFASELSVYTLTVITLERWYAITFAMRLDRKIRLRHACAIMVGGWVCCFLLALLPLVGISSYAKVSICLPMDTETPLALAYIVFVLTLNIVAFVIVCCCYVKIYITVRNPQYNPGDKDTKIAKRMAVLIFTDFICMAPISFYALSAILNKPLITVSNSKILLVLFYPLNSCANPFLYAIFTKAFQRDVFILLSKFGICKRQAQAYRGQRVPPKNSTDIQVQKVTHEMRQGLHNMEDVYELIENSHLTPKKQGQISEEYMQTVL
Sequence of Nuclear receptor subfamily 1 group I member 2 (Rattus norvegicus) (Q9R1A7 whole entry, looked up): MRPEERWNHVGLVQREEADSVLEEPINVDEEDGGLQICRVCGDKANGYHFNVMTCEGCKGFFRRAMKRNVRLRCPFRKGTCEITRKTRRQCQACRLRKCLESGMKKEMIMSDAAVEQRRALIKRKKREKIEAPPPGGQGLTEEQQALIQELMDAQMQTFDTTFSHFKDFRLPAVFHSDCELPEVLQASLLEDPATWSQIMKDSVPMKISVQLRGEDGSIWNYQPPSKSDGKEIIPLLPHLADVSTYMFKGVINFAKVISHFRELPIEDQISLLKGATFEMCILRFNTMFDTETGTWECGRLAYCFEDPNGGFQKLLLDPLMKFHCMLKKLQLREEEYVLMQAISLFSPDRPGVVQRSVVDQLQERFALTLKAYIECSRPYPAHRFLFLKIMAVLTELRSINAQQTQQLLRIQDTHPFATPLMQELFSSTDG

`O=S(=O)(O)c1ccc2cc(O)ccc2c1`: the Potency entry in test [1], in test [3], in [4], in test [9], in test [10] and in test [11] was “inactive” in each case. In addition, the Potency entry in test [13] was “inactive”. Moreover, the call in test [2], in test [5], in [6], in test [7], in test [8] and in [12] was inactive.

For the compound `O=C(C1CCCCC1)N1CC(=O)N2CCc3ccccc3C2C1` (centres undefined), the Potency result in [1], in [14], in test [3], in test [4], in test [9] and in [10] was “inactive” in each case. Also, the Potency result in [11] and in test [13] was “inactive” each time. The call in [2], in test [5], in test [7], in test [8] and in test [12] was inactive. Further, in test [15], the Potency was 30.6 µM (active).

Take `C1N2CN3CN1CN(C2)C3`: the outcome in test [16], in [2], in [5], in test [6], in test [7] and in test [8] was inactive. Besides, the result in [12] was inactive. Besides, the Potency result in test [1], in [3], in test [4], in test [9], in test [10] and in test [11] was “inactive” in each case. In addition, in [13], the Potency entry was “inactive”.

With `Oc1ccc(/C=C/c2cc(O)cc(O)c2)cc1`, the outcome in test [16], in test [5], in test [6], in test [7], in test [8] and in test [12] was inactive. For the same compound, the outcome in [19] was inactive. Moreover, the Potency result in [1], in test [3], in test [4], in test [17], in test [9] and in test [10] was “inactive” in each case. Further, in test [13], the Potency result is “inactive”. In [18], the max activation was -1.25% (inactive).

For `O=NO`, the compound was classed as inactive in [16], in test [5], in test [6] and in [12]. Further, the Potency entry in [1], in test [3], in test [4], in [17], in [9] and in test [10] was “inactive” each time. For the same compound, the Potency entry in test [11] and in [13] was “inactive” each time.

Take `NC(N)=O`: the compound was classed as inactive in test [16], in test [2], in test [5], in test [6], in test [12] and in [19]. The Potency result in [1], in test [3], in test [4], in [17], in test [10] and in test [13] was “inactive” each time. Besides, in test [20], the Potency entry was “inactive”. The Potency in [9] is 14.1 µM (active) and inactive. In test [18], the max activation was -2.71% (inactive).

For the compound `Cc1cn([C@H]2C[C@H](N=[N+]=[N-])[C@@H](CO)O2)c(=O)[nH]c1=O`, the Potency entry in [1], in test [3], in test [4], in test [10], in test [13] and in test [20] was “inactive” throughout. Besides, the call in test [2], in test [5], in [6], in test [12] and in test [19] was inactive. Also, the Potency in [9] was 70.8 µM (active) and inactive; in test [11] it was 15.8 µM (active) and inactive. Also, the max activation in test [18] was -3.59% (inactive).

With `O=C(O)/C=C\C(=O)O`, the outcome in [16], in test [2], in test [5], in test [6], in test [7] and in [8] was inactive. The compound was called inactive in test [12]. For the same compound, the Potency result in test [1], in test [3], in [4], in test [9], in test [10] and in [13] was “inactive” each time.

On to `N=C(N)c1ccc(OCCCCCOc2ccc(C(=N)N)cc2)cc1`, for which the compound was called inactive in test [16], in test [2], in [5], in [6], in test [7] and in test [8]. Moreover, in test [12], the call was inactive. Besides, the Potency entry in test [1], in [3], in test [4], in test [9], in [10] and in test [13] was “inactive” throughout. For the same compound, the Potency in test [11] is 54.2 µM (active) and inactive.
